Source: ChEMBL document CHEMBL1157539, “Thousands of chemical starting points for antimalarial lead identification” (Nature, 2010)

How the values were obtained:
Assay type in all cases: functional
[1] = test system: Plasmodium falciparum; experiment: GSK_TCMDC: Inhibition of Plasmodium falciparum 3D7 in whole red blood cells, using parasite LDH activity as an index of growth. Test compounds present at 2uM
[2] = test system: Plasmodium falciparum; experiment: GSK_TCMDC: Inhibition of Plasmodium falciparum Dd2 in whole red blood cells, using parasite LDH activity as an index of growth. Test compounds present at 2uM
[3] = test system: HepG2; experiment: GSK_TCMDC: Percent inhibition of human HepG2 cell line. Test compounds present at 10uM.

| SMILES | Inhibition [1] [%] | Inhibition [2] [%] | Inhibition [3] [%] |
| --- | --- | --- | --- |
| Cc1cccc2nc(-c3ccc(-c4cccc(CN5CCCC(O)C5)c4)s3)[nH]c12.O=C(O)C(F)(F)F (stereo not drawn) | 95 | 18 | 13 |
| Cl.Oc1cccc(Nc2ccnc3cc(-c4ccncc4)ccc23)c1 | 100 | 99 | 8 |
| O=C(O)C(F)(F)F.OC1CCCN(Cc2ccc(-c3cccc(-c4nc5cc(F)ccc5[nH]4)c3)cc2)C1 (stereo not drawn) | 99 | 49 | 28 |
| Br.CCC(C)Oc1ccc(CCCON2C(N)=NC(N)=NC2(C)C)cc1 (stereo not drawn) | 92 | 95 | 65 |
| Cc1cc(N2CCOCC2)nc(Nc2ccc(NC(=O)Nc3ccc(F)cc3)cc2)n1 | 100 | 34 | 35 |
| COCCn1c(SC(C)C(=O)Nc2cc(C(F)(F)F)ccc2Cl)nc2ccccc2c1=O (stereo not drawn) | 97 | 95 | 8 |
| CC(=O)c1cccc(NC(=O)N2CCCN(CCCCCNC(=O)/C=C/c3ccc(Cl)c(Cl)c3)CC2)c1 | 93 | 0 | 13 |
| COc1ccccc1C1CCN(C2CCC(NC(=O)/C=C/c3cc(F)cc(F)c3)CC2)CC1 (stereo not drawn) | 91 | 15 | 45 |
| Br.CCOC(=O)c1c(CNc2ccncc2)n(C)c2cc(Br)c(OC(C)=O)cc12 | 96 | 93 | 0 |
| FC(F)(F)c1cccc2c(NN=Cc3ccccc3)ccnc12 | 100 | 90 | 10 |
| CS(=O)(=O)c1ccc2[nH]c(-c3cc(-c4cccc(F)c4)cnc3N)nc2c1.O=C(O)C(F)(F)F | 100 | 71 | 33 |
| CC(C)NC(C)(C)CN(Cc1ccc(-c2ccc(C(F)(F)F)cc2)cc1)C(=O)Cn1c(CCc2cccc(F)c2F)nc(=O)c2ccccc21 | 94 | 68 | 44 |
| CC1(C)CCCN(c2ncc(-c3cccc(CNCc4ccccc4O)c3)cn2)C1 | 96 | 82 | 35 |
| CN1CCC(NCc2ccc(-c3ccc(S(=O)(=O)NC4CCC4)s3)cc2)CC1.O=C(O)C(F)(F)F | 92 | 31 | 31 |
| NC1CCN(Cc2ccc(-c3ccc(-c4nc5cc(F)ccc5[nH]4)s3)cc2)C1.O=C(O)C(F)(F)F (stereo not drawn) | 100 | 98 | 32 |
| N#Cc1ccnc(-c2ccc(CNC3CCN(CC4Cn5c(=O)ccc6ccc(F)c4c65)CC3)cc2)c1.O=C(O)C(F)(F)F (stereo not drawn) | 88 | 41 | 24 |
| CNCc1cccc2nc(-c3csc(Cc4cc(Cl)ccc4OCC(C)C)n3)[nH]c12 | 100 | 33 | 9 |
| CC(C)NCc1ccc(-c2cccc(NC(=O)c3cccc(C#N)c3)c2)cc1.O=C(O)C(F)(F)F | 100 | 78 | 9 |
| Fc1cc(Cl)ccc1Nc1ccnc2cc(-c3ccc(CN4CCOCC4)o3)ccc12 | 99 | 98 | 33 |
| COc1ccc2ccccc2c1CON1C(=N)N=C(N)NC1(C)C.Cl | 94 | 5 | 25 |
| O[C@H]1[C@H](OCc2ccc(-c3ccccc3)cc2)CC[C@@H]1N1CCCCC1 | 96 | 100 | 9 |

| SMILES | Inhibition [1] [%] | Inhibition [2] [%] | Inhibition [3] [%] |
| --- | --- | --- | --- |
| O=C(NCc1cccc(C(F)(F)F)c1)C(c1cc2ccccc2o1)N1CCN(C(c2ccccc2)c2ccccc2)CC1 (stereo not drawn) | 91 | 80 | 0 |
| COc1ccc(OC)c(Cc2cnc3nc(N)nc(N)c3c2C)c1 [PIRITREXIM] | 92 | 97 | 68 |
| CC(=O)c1c(Cc2cccc(C(F)(F)F)c2)c[nH]c1C | 94 | 92 | 6 |
| CC(C)(C)c1cc(NC(=O)c2ccc(Cl)c([N+](=O)[O-])c2)cc(C(C)(C)C)c1 | 93 | 7 | 0 |
| CC(CNc1nc(NCC(c2ccccc2)c2ccccc2)c2nc[nH]c2n1)c1ccccc1 (stereo not drawn) | 93 | 24 | 5 |
| O=S(=O)(c1cccc(Cl)c1F)N(CCC(O)(C(F)(F)F)C(F)(F)F)Cc1cccc(O)c1 | 100 | 86 | 0 |
| Cc1nc(-c2cccc(Nc3nccc(NCC(O)c4ccccc4)n3)c2)cs1 (stereo not drawn) | 99 | 82 | 43 |
| Brc1cc2c(cc1C=NNc1nc(=Nc3ccccc3)[nH]c(=Nc3ccccc3)[nH]1)OCO2 | 100 | 32 | 0 |
| c1ccn2c(-c3ncnc(NCc4ccc5c(c4)CCO5)n3)cnc2c1 | 86 | 47 | 12 |
| CC(=O)Nc1cccc(-c2cnc(N)c3cc(-c4ccc5c(c4)OCO5)ccc23)c1 | 99 | 93 | 100 |
| CNc1ccc(CNCc2ccc(-c3ccc(-c4nc5cc(C(F)(F)F)ccc5[nH]4)cc3)cc2)cc1.O=C(O)C(F)(F)F | 100 | 98 | 53 |
| CC(C)CNCc1ccc(-c2ccc(CN(CCCN3CCN(C)CC3)C(=O)/C=C/c3ccccc3)cc2)cc1.O=C(O)C(F)(F)F | 99 | 93 | 57 |
| Cc1cc(N)nc2ccc(-c3cccc(CN)c3)cc12 | 100 | 59 | 2 |
| Cc1nc(O)c2c(ccc3ccc(CNc4ccc(C(=O)N[C@@H](CCC(=O)O)C(=O)O)cc4)cc32)n1 | 89 | 95 | 32 |
| CCCOc1ccc(-c2nonc2NC(=O)c2cccc(OC)c2)cc1OCCC | 94 | 100 | 18 |
| COCCN1CCN(Cc2ccc(-c3ccc(-c4nc5cc(F)ccc5[nH]4)cc3)cc2)CC1.O=C(O)C(F)(F)F | 100 | 99 | 25 |
| CC[C@H](C)CNC(=O)c1cncc(-c2ccc(CN(C)C3CCN(C)CC3)cc2)c1.O=C(O)C(F)(F)F | 100 | 97 | 0 |
| CCOc1ccc(N2CCN(CCCCNC(=O)c3ccc(NC(=O)c4ccc(Cl)cc4)cc3)CC2)c(OCC)c1 | 100 | 65 | 36 |
| O=S(=O)(c1ccccc1Cl)N1CCCCC(c2ccc(C(F)(F)F)cc2)=N1 | 86 | 72 | 22 |
| COc1cccc(C(=O)C2CC2CN(C)CCC(O)c2ccc(Cl)c(Cl)c2)c1 (stereo not drawn) | 99 | 95 | 17 |
| Cc1ccc(OCC2CCN(c3ncc(C(=O)NC4CC4)cc3Cl)CC2)cc1 | 88 | 72 | 2 |

| SMILES | Inhibition [1] [%] | Inhibition [2] [%] | Inhibition [3] [%] |
| --- | --- | --- | --- |
| CNC(=O)c1cnc(Nc2ccc(N3CCN(C)CC3)cc2)nc1Nc1cccc([N+](=O)[O-])c1.O=C(O)C(F)(F)F | 100 | 100 | 31 |
| COc1ccc2c(c1)c(C1CCN(CCCCNC(=O)c3ccc(-c4ccc(C(F)(F)F)cc4)cc3)CC1)cn2C(C)C | 99 | 21 | 26 |
| CN(C)c1ccc2c(c1)Sc1cc(N(C)C)ccc1N2C(=O)c1cccc(C(=O)O)c1 | 99 | 73 | 8 |
| Br.CCCC1N=C(N)N=C(N)N1c1cccc([N+](=O)[O-])c1 (stereo not drawn) | 96 | 1 | 0 |
| FC(F)(F)c1ccc2[nH]c(-c3cccc(-c4cccc(CNCCc5ccncc5)c4)c3)nc2c1.O=C(O)C(F)(F)F | 99 | 97 | 31 |
| COc1ccccc1-c1csc(C(=O)NC2CCCCN(Cc3ccc(C(C)(C)C)cc3)C2)c1.O=C(O)C(F)(F)F (stereo not drawn) | 99 | 8 | 13 |
| CN(C)c1ccc(OCCCCCCOc2ccccc2)cc1.Cl | 85 | 68 | 0 |
| COCCNCc1ccc(-c2ccc3c(Nc4ccc(F)cc4Cl)ccnc3c2)o1 | 100 | 100 | 22 |
| CN(C)CCCn1c(C(=O)OC(c2ccccc2)c2ccccc2)cc2cc(OCc3ccccc3)ccc21 | 82 | 85 | 12 |
| Cn1cncc1C(=O)Nc1cccc(-c2csc(-c3nc4ccccc4[nH]3)c2)c1 | 100 | 64 | 15 |
| O=C(NCC(CCN1CCC(c2c[nH]c3ccccc23)CC1)c1ccccc1)Nc1ccc(Cl)c(Cl)c1 (stereo not drawn) | 100 | 53 | 46 |
| Cl.O=C1c2ccccc2CN1CCCN1CCC(Oc2ccc(F)cc2)CC1 | 97 | 1 | 14 |
| Cc1cccc2nc(-c3ccc(-c4cccc(CNCc5ccc(S(C)(=O)=O)cc5)c4)s3)[nH]c12.O=C(O)C(F)(F)F | 100 | 91 | 31 |
| CCOC(=O)c1[nH]c2ccc(F)cc2c1NC(=O)CN1CCN(c2cccc(C(F)(F)F)c2)CC1 | 96 | 90 | 12 |
| O=C(NCCCNc1nc2ccccc2[nH]1)c1cccc(OC(F)(F)F)c1 | 100 | 27 | 12 |
| CC(C)COc1ccc(Cl)cc1Cc1nc(-c2nc3ccc(N4CCN(C)CC4)nc3[nH]2)cs1.Cl | 99 | 27 | 29 |
| COc1ccc2cc(C(=O)NC3CCC(CCN4CCc5cc(C#N)ccc5C4)CC3)[nH]c2c1.Cl (stereo not drawn) | 88 | 0 | 9 |
| Cn1cncc1CNCc1ccc(-c2cccc(-c3nc4ccccc4[nH]3)c2)cc1.O=C(O)C(F)(F)F | 100 | 92 | 19 |
| CC(NC(=O)NC1CCC(CCN2CCCc3ccccc32)CC1)c1cccc2ccccc12.O=C(O)C(F)(F)F (stereo not drawn) | 90 | 83 | 0 |
